{"source": "the supplement of paper PMC8728848", "binders": {"B1": {"name": "Gs78B-bfa-542-29-542 (Bacteroides fragilis) (protein)", "chain": "SEDINRNPLLPTKEDEKMDGVIYGAYLPNLEKSVIPIGTASESTEPVNRYQIGVNLAGDAWAGYMSPRDNKFNGSKNFTNYFMYENWVNYVYSFMVTDVYSPWMQIKRISQDEGTRNDEIYALAQIIKIAALHRTTDMFGPIPYSQVGKGSFKVAYDSQESVYRSFLKELEEAVQTLDDYSNKSKEVLPAFDIVYNGDVNKWMRFANSLMLRLAIRVRFADAGLAKEYAEKAVKHPAGLINSKELAAQMGKGAGLQMKNPLKVINEEYNDTRMGATIYSYLAGYNDARAAVYFVKNNGFKAVRCGIAKSGDAYNGFTRPNVHEDDPLYWMKASEVCFLKAEGALAGFDMGGSAGDFYNAGIRMSFSENGLDNSSAETYLKDSTRKPANYTDTSNGELSANAPSSITIRWENGATEEEKLERIITQKYLAIFPNGQEAWTEWRRTGYPRQIVVAENKTNSAVLIGNGYDLGGVRRLPYPRTEYEQNGENLHNAISQYLGGVDNAATKVWWDKKSK"}}, "assay_in_all_cases": "glycan array binding signal (z-score within array); higher = stronger binding", "settings_in_all_cases": "glycan notation: IUPAC condensed, linker removed", "key": {"[1]": {"molecular_target": "Fuc(a1-2)Gal(b1-3)GalNAc(a1-3)[Fuc(a1-2)]Gal(b1-4)Glc", "how_it_was_run": "(§1)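 The Consortium for Functional Glycomics database supplied 3228 glycan arrays, of which those lacking an available protein sequence were dropped. The binding signal, a within-array Z-score, was averaged across arrays of the same protein sequence and across linkers. Negative scores can be read as non-binding.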"}, "[2]": {"molecular_target": "Fuc(a1-2)Gal(b1-3)GlcNAc(b1-3)Gal(b1-4)Glc", "how_it_was_run": "as §1"}, "[3]": {"molecular_target": "Fuc(a1-2)Gal(b1-3)GlcNAc(b1-3)[Fuc(a1-2)Gal(b1-3)GlcNAc(b1-6)]GalNAc", "how_it_was_run": "as §1"}, "[4]": {"molecular_target": "Fuc(a1-2)Gal(b1-4)[Fuc(a1-3)]GlcNAc(b1-3)Gal(b1-4)[Fuc(a1-3)]GlcNAc", "how_it_was_run": "as §1"}, "[5]": {"molecular_target": "Fuc(a1-2)[Gal(a1-3)]Gal(b1-3)GlcNAc(b1-6)GalNAc", "how_it_was_run": "as §1"}, "[6]": {"molecular_target": "Fuc(a1-2)[Gal(a1-3)]Gal(b1-4)GlcNAc(b1-3)GalNAc", "how_it_was_run": "as §1"}, "[7]": {"molecular_target": "Fuc(a1-2)[GalNAc(a1-3)]Gal(b1-4)GlcNAc(b1-3)Gal(b1-4)GlcNAc(b1-3)Gal(b1-4)GlcNAc", "how_it_was_run": "as §1"}, "[8]": {"molecular_target": "Fuc(a1-3)[Gal(b1-4)]GlcNAc(b1-2)Man(a1-3)[Fuc(a1-3)[Gal(b1-4)]GlcNAc(b1-2)Man(a1-6)]Man(b1-4)GlcNAc(b1-4)GlcNAc", "how_it_was_run": "as §1"}, "[9]": {"molecular_target": "Gal(a1-3)Gal(b1-3)[Fuc(a1-4)]GlcNAc(b1-2)Man(a1-3)[Gal(a1-3)Gal(b1-3)[Fuc(a1-4)]GlcNAc(b1-2)Man(a1-6)]Man(b1-4)GlcNAc(b1-4)GlcNAc", "how_it_was_run": "as §1"}, "[10]": {"molecular_target": "Gal(b1-3)GlcNAc(b1-2)Man(a1-3)[Gal(b1-3)GlcNAc(b1-2)Man(a1-6)]Man(b1-4)GlcNAc(b1-4)[Fuc(a1-6)]GlcNAc", "how_it_was_run": "as §1"}, "[11]": {"molecular_target": "Gal(b1-3)GlcNAc(b1-3)Gal(b1-4)GlcNAc(b1-2)Man(a1-3)[Gal(b1-3)GlcNAc(b1-3)Gal(b1-4)GlcNAc(b1-2)Man(a1-6)]Man(b1-4)GlcNAc(b1-4)GlcNAc", "how_it_was_run": "as §1"}, "[12]": {"molecular_target": "Gal(b1-3)GlcNAc6S", "how_it_was_run": "as §1"}, "[13]": {"molecular_target": "Gal(b1-3)[Fuc(a1-4)]GlcNAc(b1-2)Man", "how_it_was_run": "as §1"}, "[14]": {"molecular_target": "Gal(b1-4)GlcNAc(b1-2)Man(a1-3)Man(b1-4)GlcNAc(b1-4)GlcNAc", "how_it_was_run": "as §1"}, "[15]": {"molecular_target": "Gal(b1-4)GlcNAc(b1-3)Gal(b1-4)GlcNAc", "how_it_was_run": "as §1"}, "[16]": {"molecular_target": "Gal(b1-4)GlcNAc(b1-3)Gal(b1-4)GlcNAc(b1-2)Man(a1-3)[Gal(b1-4)GlcNAc(b1-3)Gal(b1-4)GlcNAc(b1-2)Man(a1-6)]Man(b1-4)GlcNAc(b1-4)[Fuc(a1-6)]GlcNAc", "how_it_was_run": "as §1"}, "[17]": {"molecular_target": "Gal(b1-4)GlcNAc(b1-3)Gal(b1-4)GlcNAc(b1-2)[Gal(b1-4)GlcNAc(b1-3)Gal(b1-4)GlcNAc(b1-6)]Man(a1-6)[Gal(b1-4)GlcNAc(b1-3)Gal(b1-4)GlcNAc(b1-2)Man(a1-3)]Man(b1-4)GlcNAc(b1-4)[Fuc(a1-6)]GlcNAc", "how_it_was_run": "as §1"}, "[18]": {"molecular_target": "Gal(b1-4)GlcNAc(b1-3)Gal(b1-4)GlcNAc(b1-3)Gal(b1-4)GlcNAc(b1-2)Man(a1-3)[Gal(b1-4)GlcNAc(b1-3)Gal(b1-4)GlcNAc(b1-3)Gal(b1-4)GlcNAc(b1-2)Man(a1-6)]Man(b1-4)GlcNAc(b1-4)GlcNAc", "how_it_was_run": "as §1"}, "[19]": {"molecular_target": "Gal(b1-4)GlcNAc(b1-3)Gal(b1-4)GlcNAc(b1-3)Gal(b1-4)GlcNAc(b1-2)Man(a1-3)[Gal(b1-4)GlcNAc(b1-3)Gal(b1-4)GlcNAc(b1-3)Gal(b1-4)GlcNAc(b1-2)Man(a1-6)]Man(b1-4)GlcNAc(b1-4)[Fuc(a1-6)]GlcNAc", "how_it_was_run": "as §1"}, "[20]": {"molecular_target": "Gal3S(b1-4)Glc6S", "how_it_was_run": "as §1"}, "[21]": {"molecular_target": "Gal3S(b1-4)[Fuc(a1-3)]GlcNAc", "how_it_was_run": "as §1"}, "[22]": {"molecular_target": "Gal6S(b1-4)Glc", "how_it_was_run": "as §1"}, "[23]": {"molecular_target": "Gal6S(b1-4)Glc6S", "how_it_was_run": "as §1"}, "[24]": {"molecular_target": "GalNAc(b1-3)Gal", "how_it_was_run": "as §1"}, "[25]": {"molecular_target": "GalNAc(b1-3)Gal(a1-4)Gal(b1-4)GlcNAc", "how_it_was_run": "as §1"}, "[26]": {"molecular_target": "GalNAc(b1-3)Gal(a1-4)Gal(b1-4)GlcNAc(b1-3)Gal(b1-4)Glc", "how_it_was_run": "as §1"}, "[27]": {"molecular_target": "GalNAc(b1-3)GalNAc", "how_it_was_run": "as §1"}}, "note": "This excerpt belongs to a sample that is enriched for the strongest signals."}
{"binder": "B1", "values": [{"measurement": "glycan array binding signal (z-score)", "setting": "[1]", "result": 0.024}, {"measurement": "glycan array binding signal (z-score)", "setting": "[2]", "result": -0.826}, {"measurement": "glycan array binding signal (z-score)", "setting": "[3]", "result": 0.287}, {"measurement": "glycan array binding signal (z-score)", "setting": "[4]", "result": -0.816}, {"measurement": "glycan array binding signal (z-score)", "setting": "[5]", "result": 2.8}, {"measurement": "glycan array binding signal (z-score)", "setting": "[6]", "result": 0.185}, {"measurement": "glycan array binding signal (z-score)", "setting": "[7]", "result": 1.31}, {"measurement": "glycan array binding signal (z-score)", "setting": "[8]", "result": 1.04}, {"measurement": "glycan array binding signal (z-score)", "setting": "[9]", "result": 4.3}, {"measurement": "glycan array binding signal (z-score)", "setting": "[10]", "result": 1.53}, {"measurement": "glycan array binding signal (z-score)", "setting": "[11]", "result": -0.404}, {"measurement": "glycan array binding signal (z-score)", "setting": "[12]", "result": 2.8}, {"measurement": "glycan array binding signal (z-score)", "setting": "[13]", "result": -0.693}, {"measurement": "glycan array binding signal (z-score)", "setting": "[14]", "result": 0.534}, {"measurement": "glycan array binding signal (z-score)", "setting": "[15]", "result": -0.463}, {"measurement": "glycan array binding signal (z-score)", "setting": "[16]", "result": 2.98}, {"measurement": "glycan array binding signal (z-score)", "setting": "[17]", "result": 3.42}, {"measurement": "glycan array binding signal (z-score)", "setting": "[18]", "result": 2.01}, {"measurement": "glycan array binding signal (z-score)", "setting": "[19]", "result": 3.12}, {"measurement": "glycan array binding signal (z-score)", "setting": "[20]", "result": -0.778}, {"measurement": "glycan array binding signal (z-score)", "setting": "[21]", "result": -0.801}, {"measurement": "glycan array binding signal (z-score)", "setting": "[22]", "result": 0.825}, {"measurement": "glycan array binding signal (z-score)", "setting": "[23]", "result": 0.798}, {"measurement": "glycan array binding signal (z-score)", "setting": "[24]", "result": -0.448}, {"measurement": "glycan array binding signal (z-score)", "setting": "[25]", "result": 0.47}, {"measurement": "glycan array binding signal (z-score)", "setting": "[26]", "result": 1.12}, {"measurement": "glycan array binding signal (z-score)", "setting": "[27]", "result": -0.725}]}
